About 410 targets per protein were measured; listed, in parts, are those with the strongest signals and a random draw of the rest.
B1: ConA (Canavalia ensiformis), P02866 (protein)
chain: MAISKKSSLFLPIFTFITMFLMVVNKVSSSTHETNALHFMFNQFSKDQKDLILQGDATTGTDGNLELTRVSSNGSPQGSSVGRALFYAPVHIWESSAVVASFEATFTFLIKSPDSHPADGIAFFISNIDSSIPSGSTGRLLGLFPDANVIRNSTTIDFNAAYNADTIVAVELDTYPNTDIGDPSYPHIGIDIKSVRSKKTAKWNMQNGKVGTAHIIYNSVDKRLSAVVSYPNADSATVSYDVDLDNVLPEWVRVGLSASTGLYKETNTILSWSFTSKLKSNEIPDIATVV
B2: FaeGad (Escherichia coli) (protein)
chain: WMTGDFNGSVDIGGSITADDYRQKWEWEVGTGLNGFGSVLNDLTNGGTKLTITVTGNKPILLGRTKEAFATPVTSGVDGIPHIAFTDYEGASVELRNPDGETEKGLTYFVLPMKNAEGTKVGSVKVNASYAGALGRGGVTSADGELMSLFAEGSHAIFYGGLPTNVKNSELKGGSAAAARTELFGSLSKNDILGQIQRVNANITSLVNVPGSFNENMAYTDGSVVSVAYALGIANGQTIEATFNQAVTTSTQWSAPLNVAITYY

Assays:
Assay in all cases: glycan array binding signal (z-score within array); higher = stronger binding
Conditions in all cases: glycan notation: IUPAC condensed, linker removed
Man(a1-3)[Man(a1-6)]Man = molecular target: Man(a1-3)[Man(a1-6)]Man
How it was run: (§1)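 From the Consortium for Functional Glycomics database, 3228 arrays were curated, keeping only those whose protein sequence was available. Binding is given as a within-array Z-score averaged across arrays sharing a protein sequence and across linkers. Negative Z-scores can be read as non-binding.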

[1] = molecular target: Man(a1-3)[Man(a1-6)]Man(a1-6)[Man(a1-2)Man(a1-3)]Man(b1-4)GlcNAc(b1-4)GlcNAc
How it was run: as §1

[2] = molecular target: Man(a1-3)[Man(a1-6)]Man(a1-6)[Man(a1-3)]Man
How it was run: as §1

Neu5Ac(a2-3)Gal = molecular target: Neu5Ac(a2-3)Gal
How it was run: as §1

[3] = molecular target: Neu5Ac(a2-3)Gal(b1-3)GalNAc(b1-4)[Neu5Ac(a2-8)Neu5Ac(a2-3)]Gal(b1-4)Glc
How it was run: as §1

[4] = molecular target: Neu5Ac(a2-3)Gal(b1-4)GlcNAc
How it was run: as §1

[5] = molecular target: Neu5Ac(a2-3)Gal(b1-4)GlcNAc(b1-2)Man(a1-3)[GlcNAc(b1-2)Man(b1-4)GlcNAc(b1-2)Man(a1-6)]Man(b1-4)GlcNAc(b1-4)GlcNAc
How it was run: as §1

[6] = molecular target: Neu5Ac(a2-3)Gal(b1-4)GlcNAc(b1-3)Gal(b1-4)GlcNAc(b1-3)Gal(b1-4)GlcNAc
How it was run: as §1

[7] = molecular target: Neu5Ac(a2-6)GlcNAc(b1-4)GlcNAc(b1-4)GlcNAc
How it was run: as §1

[8] = molecular target: Neu5Ac9Ac(a2-3)Gal(b1-4)GlcNAc
How it was run: as §1

[9] = molecular target: Neu5Ac9Ac(a2-6)Gal(b1-4)GlcNAc
How it was run: as §1

[10] = molecular target: Fuc(a1-2)Gal(b1-3)GalNAc(b1-3)Gal(a1-4)Gal(b1-4)Glc
How it was run: as §1

Fuc(a1-2)GlcNAc = molecular target: Fuc(a1-2)GlcNAc
How it was run: as §1

Gal(a1-6)Glc = molecular target: Gal(a1-6)Glc
How it was run: as §1

[11] = molecular target: Gal(b1-3)[Fuc(a1-4)]GlcNAc(b1-3)Gal(b1-4)[Fuc(a1-3)]GlcNAc
How it was run: as §1

Gal(b1-4)Glc6S = molecular target: Gal(b1-4)Glc6S
How it was run: as §1

[12] = molecular target: Gal(b1-4)GlcNAc(b1-3)Gal(b1-4)Glc
How it was run: as §1

Glc(a1-4)Glc = molecular target: Glc(a1-4)Glc
How it was run: as §1

Glc(a1-6)Glc(a1-6)Glc = molecular target: Glc(a1-6)Glc(a1-6)Glc
How it was run: as §1

Glc(b1-4)Glc = molecular target: Glc(b1-4)Glc
How it was run: as §1

[13] = molecular target: GlcNAc(a1-3)Gal(b1-4)GlcNAc
How it was run: as §1

[14] = molecular target: GlcNAc(b1-4)GlcNAc(b1-4)GlcNAc
How it was run: as §1

[15] = molecular target: Man(a1-2)Man(a1-2)Man(a1-6)[Man(a1-3)]Man
How it was run: as §1

[16] = molecular target: Neu5Ac(a2-3)Gal(b1-4)[Fuc(a1-3)]GlcNAc
How it was run: as §1

[17] = molecular target: Neu5Ac(a2-3)Gal(b1-4)[Fuc(a1-3)]GlcNAc(b1-3)Gal(b1-4)[Fuc(a1-3)]GlcNAc(b1-3)Gal(b1-4)[Fuc(a1-3)]GlcNAc
How it was run: as §1

Neu5Ac(a2-3)GalNAc = molecular target: Neu5Ac(a2-3)GalNAc
How it was run: as §1

[18] = molecular target: Neu5Ac(a2-6)Gal(b1-4)GlcNAc(b1-3)Gal(b1-4)GlcNAc
How it was run: as §1

[19] = molecular target: Neu5Ac(a2-6)Gal(b1-4)GlcNAc(b1-3)Gal(b1-4)[Fuc(a1-3)]GlcNAc(b1-3)Gal(b1-4)[Fuc(a1-3)]GlcNAc
How it was run: as §1

[20] = molecular target: Neu5Ac(a2-8)Neu5Ac(a2-8)Neu5Ac
How it was run: as §1

Binder | glycan array binding signal (z-score) (Man(a1-3)[Man(a1-6)]Man) | glycan array binding signal (z-score) [1] | glycan array binding signal (z-score) [2] | glycan array binding signal (z-score) (Neu5Ac(a2-3)Gal) | glycan array binding signal (z-score) [3] | glycan array binding signal (z-score) [4] | glycan array binding signal (z-score) [5] | glycan array binding signal (z-score) [6] | glycan array binding signal (z-score) [7] | glycan array binding signal (z-score) [8] | glycan array binding signal (z-score) [9] | glycan array binding signal (z-score) [10] | glycan array binding signal (z-score) (Fuc(a1-2)GlcNAc) | glycan array binding signal (z-score) (Gal(a1-6)Glc) | glycan array binding signal (z-score) [11] | glycan array binding signal (z-score) (Gal(b1-4)Glc6S) | glycan array binding signal (z-score) [12] | glycan array binding signal (z-score) (Glc(a1-4)Glc) | glycan array binding signal (z-score) (Glc(a1-6)Glc(a1-6)Glc) | glycan array binding signal (z-score) (Glc(b1-4)Glc) | glycan array binding signal (z-score) [13] | glycan array binding signal (z-score) [14] | glycan array binding signal (z-score) [15] | glycan array binding signal (z-score) [16] | glycan array binding signal (z-score) [17] | glycan array binding signal (z-score) (Neu5Ac(a2-3)GalNAc) | glycan array binding signal (z-score) [18] | glycan array binding signal (z-score) [19] | glycan array binding signal (z-score) [20]
B1 | 5.51 | 4.75 | 4.27 | -0.283 | -0.248 | -0.29 | -0.041 | -0.269 | -0.184 | -0.009 | -0.243 |  |  |  |  |  |  |  |  |  |  |  |  |  |  |  |  |  | 
B2 |  |  |  |  |  |  |  |  |  |  |  | -0.404 | -0.247 | 0.615 | 0.979 | 0.601 | 0.629 | 9.55 | 10.2 | 3.57 | 0.188 | 0.137 | 1.83 | -0.45 | -0.187 | -0.452 | -0.289 | -0.414 | -0.377

From the supplement of paper PMC8728848
